# Assay results as given in PubChem BioAssay (NCATS).
# Inconclusive results are not listed. Calls of active or inactive are those of the source. Calls follow the shape of the dose curve; as a rule, active = well fitted cell-killing curve with a large enough effect; inconclusive = small, poorly fitted or top-dose-only effect; inactive = flat fitted curve, though single readings scatter.
# Experiment: COV-362 Cancer Cell Toxicity qHTS against the NCATS CANVASS Library (AID 1347352)
# Conditions: COV-362 viability, CellTiter-Glo luminescence, 72 h; series mostly up to 38.3 µM; activity change, negative = cytotoxicity: at the top concentration
# Description: Natural products and their derivatives continue to be wellsprings of nascent therapeutic potential. However, many laboratories have limited resources for biological evaluation, leaving their previously isolated or synthesized compounds largely or completely untested. To address this issue, the Canvass library of natural products was assembled (https://tripod.nih.gov/canvass), in collaboration with academic and industry researchers, for quantitative high-throughput screening (qHTS) across a diverse set of cell-based and biochemical assays. The pure (>85% purity by liquid chromatography/mass spectrometry [LC/MS]) Canvass library of 346 natural products were submitted by 45 academic laboratories and companies around the world. We collected pure natural products to circumvent deconvolution and structure elucidation due to time and resource limitations. The library was formatted into 1536-well plates and evaluated in 50 qHTS (in an 11-pnt concentration series) bioassays with broad scope of disease-relevant mechanisms. The resulting data set from 50 different assays was then systematically analyzed to identify overall trends and specific natural products with interesting biological activities. Reported herein are the results of each individual qHTS and their corresponding assay protocol. National Center for Advancing Translational Sciences (NCATS), Rockville, MD National Institute of Health (NIH), Bethesda, Maryland
# Cancer Cell Toxicity COV-362, OV-KATE, OV-SAHO, UWB1.289, UWB1.289-WTBRCA1, HEK-293, HPAF-II, Panc-1005, SW1088, and U-118MG-screen protocol. 1. In a 1536 well, white solid bottom tissue culture plates (Corning 7494), corresponding cells (COV-362, OV-KATE, OV-SAHO, UWB1.289, UWB1.289-WTBRCA1, HEK-293, HPAF-II, Panc-1005, SW1088, or U-118MG) were dispensed in each well at a final concentration of 1000 cells / well (6uL volume) using the Multidrop Combi (Thermo Fisher Scientific) dispenser. 2. The plates were incubated for 4 hours at 37 degrees C/5% CO2/95% Rh. 3. Compounds were pin transferred (~23nL volume) via Wako Pin-tool (Wako Automation, Richmond VA) equipped with a 1536 pin head. The assay plates were treated with compounds in an 11-pnt concentration series with a final concentration range of […] to 85uM. 4. Bortezomib was used as a single dose control (0.5mM column 4, rows 1 - 32) at a final concentration of 1.9uM and as a 16pnt titration (1mM; 1:2 dilution; 16-points; n = 2; column 3, rows 1 - 32) with final concentration range of 0.1nM - 3.8uM. 5. The assay plates were incubated for 72 hours at 37 degrees C/5% CO2/95% Rh. 6. 3uL CellTiter-Glo detection reagent was then added to the plates (columns 2 - 48, rows 1 - 32) and incubated at room temperature for additional 15min. 7. Luminescence signal was acquired via the ViewLux plate reader (PerkinElmer) using a clear filter, 2 second exposure and 2x binning settings.
# % is scaled to controls: 0 for no effect and ±100 for the full control effect; potency is read from the fitted curve at half-maximal effect.
Compound,"activity change, negative = cytotoxicity",Potency
C=C1[C@@]2(C)CC3C4(C)CCC(O)C(C)(C)C4CCC3(C)[C@]1(C(=O)OC)C(=O)C(C)(O)C2=O (stereo not given in full),-0.756% (inactive),–
O=C1CC(c2ccc(O)cc2)Oc2cc(O)ccc21 (stereo not given),-11.7% (inactive),–
C[C@@]12C[C@@H](C[C@@H]3C(=O)O[C@@H](c4ccoc4)[C@H](OC(=O)c4ccccc4)[C@@H]31)OC2=O,1.78% (inactive),–
C=C1CCC2C(C)(C(=O)O)CCC(CC/C(C)=C/C(=O)NC(CCC(N)=O)C(=O)O)[C@@]2(C)C1 (stereo not given in full),2.86% (inactive),–
CN1CC[C@@]2([C@@]34CCN(C)[C@@H]3Nc3ccccc34)c3ccccc3N[C@@H]12,-3.61% (inactive),–
C[C@]12CC[C@]3(C1)[C@H](CC2=O)C[C@@H](OC(=O)c1ccccc1)[C@H]1[C@](C)(C(=O)O)CCC[C@@]13C,-7.24% (inactive),–
CCC(=O)CCCCC[C@@H]1NC(=O)[C@H]2CCCCN2C(=O)[C@H](C(C)C)NC(=O)[C@H](Cc2cn(OC)c3ccccc23)NC1=O,–,18.8 µM (active)
C[C@@]12CCC[C@@](C)(C(=O)O)[C@H]1CC[C@@]13C[C@@H](CC[C@H]12)[C@](C)(O)C3,-0.934% (inactive),–
CC[C@@H](c1cc(OC)c(OC)cc1OC)[C@H](C)[C@@H](/C(C)=C/c1cc(OC)c(OC)cc1OC)c1cc(OC)c(OC)cc1OC,–,inactive
C=CC(CCCCC)C1C(=O)NC(=O)C1C(=O)C1C2C(C)CC(C(=O)O)CC2CC1(O)C(=O)/C=C/C (stereo not given),-1.83% (inactive),–
COC(=O)[C@]1([C@H]2CCC(=O)O2)CC(=O)c2c(O)cc(C)cc2O1,-2.44% (inactive),–
CC(C)=CCC[C@]12c3cc4c(cc3CC[C@@]1(C)[C@H](C)CC[C@@H]2O)[nH]c1ccccc14,-24.1% (inactive),–
C/C=C(/CO)C(=O)O[C@@H]1[C@H](O)[C@@H](C(=O)OC)O[C@@H]2C[C@H]3OC(n4cnc5c(N)ncnc54)[C@H](OC)[C@H]3O[C@@]12O (stereo not given in full),1.37% (inactive),–
[C-]#[N+][C@@]12C(=O)[C@@H]3[C@@H](O[C@@]4(C(=O)N(C)c5cccc1c54)C3(C)C)C(=O)[C@@]2(C)C=C,-5.04% (inactive),–
O=C1OC(CCO)c2cccc(O)c21 (stereo not given),-0.794% (inactive),–
C=C[C@@](C)(O)CC[C@@H]1[C@@]2(C)CCCC(C)(C)[C@@H]2CC[C@@]1(C)O,1.11% (inactive),–
C[C@H]1CCC2(OC1)O[C@H]1C[C@H]3[C@@H]4CC(=O)[C@]5(O)C[C@H](O)CC[C@@]5(C)[C@H]4CC[C@@]3(C)[C@H]1[C@H]2C (stereo not given in full),-8.4% (inactive),–
C/C=C(/C)c1cc(O)c(C)c2c1Oc1cc(O)cc(C)c1C(=O)O2,-4.09% (inactive),–
C/C=C1/C2=CCCN3C(=O)O[C@H]([C@H]1O)[C@H]23,-7.13% (inactive),–
C=C1C[C@]23C=CC(=O)[C@@](C)(CCCC(C)C(=O)N[C@@H](CO)C(=O)O)[C@@H]2C[C@@H]1CC3 (stereo not given in full),4.84% (inactive),–

Compound,"activity change, negative = cytotoxicity",Potency
CCC(C)=C1OC(=O)[C@H](C)[C@H](O)[C@H](Cc2cccnc2)NC(=O)C(NC(=O)c2ncccc2O)C(C)OC1=O (stereo not given in full),-10.1% (inactive),–
CN1C(=O)C(=O)N2C(=C[C@]3(c4c[nH]c5ccccc45)c4ccccc4N[C@H]23)C1=O,-3.48% (inactive),–
COc1cc2ccc(=O)oc2c(O)c1O[C@@H]1O[C@H](CO)[C@@H](O)[C@H](O)[C@H]1O,-23.7% [at 22.9 µM] (inactive),–
CO/C=C/C(=O)c1cc2cnc3c(N)cc(=NC(=O)C(C)C)c([nH]1)c23,–,0.211 µM (active)
C[C@@]12CCC[C@@](C)(C(=O)O)[C@H]1C[C@@H](O)[C@@]13C[C@@H](CC[C@@H]21)[C@](C)(O)C3,-2.4% (inactive),–
C/C=C/[C@H]1[C@H]2C(=O)c3c(O)c(C)c(O)c(C)c3[C@]1(C(=O)O)C(=O)C=C2C,-0.892% (inactive),–
CC(C)=CCCC(C)(O)[C@H]1CC=C(C)C(O)C1 (stereo not given in full),1.12% (inactive),–
C=C[C@]1(C)CC[C@@H]([C@H](C)C(=O)CC=C(C)C)O1,0% (inactive),–
COc1c(O)cc2c(c1O)C(=O)c1c(coc1C)C2=O,-17.1% (inactive),–
C[C@]12CCC[C@](C)(C(=O)O)[C@@H]1CC[C@@]1(C)c3cocc3CC[C@H]21,3.64% (inactive),–
COc1cc2c(c(O)c1O)C(=O)c1c(coc1C)C2=O,–,13.3 µM (active)
C/C1=C/[C@@H](C)[C@H](O)[C@@H](O)/C=C/CC/C=C/C(=O)O[C@@H]1[C@H](C)C(=O)CCCC1CC(=O)NC(=O)C1,-6.99% (inactive),–
Cc1cc(O)cc2c1C(=O)c1c(O)cc(O)cc1C2=O,2.88% (inactive),–
C=C1C(=O)O[C@H]2[C@H]1CCC(C)=C1CC[C@@](C)(O)[C@@H]12,–,16.7 µM (active)
C/C=C(/C)c1c(Cl)c(O)c(C)c2c1Oc1c(Cl)c(O)c(Cl)c(C)c1C(=O)O2,-13.1% (inactive),–
O=C1CC(c2ccc(O)cc2)Oc2ccccc21 (stereo not given),-18.1% (inactive),–
CO[C@H]1[C@@H](OC(=O)/C(C)=C\[C@@H]2O[C@@H]2[C@H]2O[C@H]2C)[C@H](O)[C@H](OCC23C[C@@H]4[C@H](C)CC[C@H]4C4(C=O)CC2C=C(C(C)C)C34C(=O)O)O[C@@H]1C (stereo not given in full),-11.7% (inactive),–
C/C=C(/C)c1c(Cl)c(OC)c(C)c2c1Oc1c(Cl)c(O)c(Cl)c(C)c1C(=O)O2,-16.1% (inactive),–
COc1cc2oc3ccccc3c(=O)c2cc1OC,-25.4% [at 76 µM] (inactive),–
C=C1CC[C@@H](Br)C(C)(C)[C@]12CC=C(C)C(=O)C2,-14.1% (inactive),–
